From PubChem
APP 5UTR inh: inhibitors of APP translation via 5'UTR reporter, primary screen, APP 5'UTR luciferase, SH-SY5Y cells. inhibition, % at 2 µM. 190,000 tested, 0.82% active. SH-SY5Y APP 5'UTR-luciferase reporter, luminescence;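 active = inhibition above a set limit, derived from the sample mean plus 3 SD, cut at about 45% in these data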
aSyn UTR inh: MLPCN primary screen, SNCA 5' untranslated region | alpha-synuclein 5'UTR reporter, inhibitor activity | inhibition, % (tested at 7.5 µM) | 300,000 tested, 0.82% active; in the data active = inhibition above about 60%;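 note: H4 neuroglioblastoma cells stably carrying SNCA 5'UTR luciferase fusion; 0% = DMSO wells and 100% = positive control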
KLF5 inh: KLF5 expression inhibitors, primary screen, DLD-1 cells, luminescence; AID 1700, 2009; 290,000 tested, 0.23% active; inhibition, % at 5 µM; DLD-1 KLF5 promoter-luciferase reporter;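 active = inhibition above a per-plate limit of that plate's mean compound inhibition plus 3 SD, cut at about 60% in these data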;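 note: 0% = DMSO wells and 100% = LY294002 at 200 µM; higher means less KLF5 promoter-driven luciferase light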
IEC-6 cytotox: cytotoxicity in IEC-6 intestinal epithelial cells, primary screen, cytotoxicity control for KLF5 inhibitor project, cell-based, luminescence; IEC-6 cytotoxicity, luminescence viability; inhibition, % at 5 µM; 290,000 tested, 0.78% active; in the data active = inhibition above about 22%;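 note: 0% = plate median of test compound wells and 100% = cytotoxic reference compound wells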
Ba/F3 V617F tox: reduced viability of JAK2V617F-dependent Ba/F3 cells, primary screen, JAK2V617F inhibitor project, cell-based, Ba/F3 EpoR-JAK2V617F, luminescence; ATP luminescence; inhibition, % at 5.6 µM; 220,000 tested, 1.1% active; AID 1446, 2008;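 active = inhibition above the campaign mean plus 3 SD over all tested compounds, cut at about 24% in these data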;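 note: cytokine-independent growth of Ba/F3 cells driven by EpoR plus mutant JAK2; 0% = DMSO-treated cells and 100% = JAK inhibitor I control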
BaF3 parental: parental Ba/F3 cell viability inhibition, counter-screen for JAK2V617F inhibitor project, murine pro-B, CellTiter-Glo luminescence; AID 1486, 2009; 220,000 tested, 1.1% active; inhibition, % at 5.6 µM; CellTiter-Glo ATP luminescence;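 active = inhibition above a per-campaign cutoff, the mean inhibition of all tested compounds plus 3 SD, cut at about 27% in these data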;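 note: 0% = DMSO wells and 100% = JAK Inhibitor I control wells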
Numbers without * were called inactive; . = not tested or not shown. Rows were chosen to be rich in hits. Some 2.2% of all compounds tested hit in one or more screens of this group.

SMILES	APP 5UTR inh	aSyn UTR inh	KLF5 inh	IEC-6 cytotox	Ba/F3 V617F tox	BaF3 parental
CCN1/C(=C/c2ccc3cc(C)ccc3[n+]2CC)Sc2ccc3sccc3c21	.	131*	.	.	.	.
CC1CCCCC1NC(=O)c1cccc(N2C(=O)C3C4C=CC(C4)C3C2=O)c1 (centres undefined)	.	40	-14	-3	.	.
Cc1cc(C)n(CCC(=O)N/N=C/c2c(O)ccc3ccccc23)n1	.	73*	40	5	-1	-8
CCN(CC)c1ccc(N=Cc2c(C)[nH]c3ccccc23)cc1	0	63*	-33	1	2	8
CCCC[C@@H](CNC)NC[C@H](NCCCCC1CCCCC1)C(C)C	.	-13	-16	-4	.	.
CCOc1ccc(C2=Nn3c(nnc3-c3ccco3)SC2)cc1	9	23	-61	8	-1	0
CCOC(=O)N1CCN(Cc2ccccc2Cl)CC1	-15	.	-8	2	1	1
O=C(Nc1ncc(Cc2ccc(SC(F)F)cc2)s1)c1ccccc1	86*	68*	3	1	-2	3
O=[N+]([O-])/C=C/c1cn(Cc2ccc(F)cc2)c2ccccc12	13	63*	-6	-3	-3	5
Cc1nn(C)c(C)c1CN(Cc1nc(CCC(C)C)no1)C(C)C	16	1	6	9	53*	81*
N/C(=N\OC(=O)c1cccc2ccccc12)c1ccccn1	.	102*	-17	12	0	2
Cc1ccc(Cn2c(Sc3ncccn3)nc3c2c(=O)[nH]c(=O)n3C)cc1	3	4	-6	-4	-1	0
CCOC(=O)c1ccc(NC2c3ccccc3C(=O)N2c2cccnc2)cc1 (centres undefined)	-50	43	-7	20	20	27*
COc1ccc(NC(=O)Cc2nnc(SCC(=O)NC3=NCCS3)n2C)cc1	.	9	0	-6	.	.
CC(C)=CCc1c(O)cc(O)c2c(=O)c3c(CC=C(C)C)c(O)ccc3oc12	.	16	.	.	.	.
CCc1ccccc1NC(=S)N=Nc1c(O)n(C)c2ccc(S(=O)(=O)N3CCOCC3)cc12	38	80*	-3	-3	1	2
Cc1cc(/C=N/NC(N)=S)c(C)n1-c1ccc(Br)cc1	-22	6	5	6	10	14
CC(C)(C)NC(=O)C(c1cccs1)N(Cc1ccc(F)cc1)C(=O)c1csnn1 (centres undefined)	-12	22	-24	0	4	2
CSC1=NSC2=NC(=O)/C(=C\c3ccc(OC(=O)c4ccco4)cc3)C(=N)N12	.	-46	-89	2	.	.
Fc1ccc(F)c(CNc2ncnc3cc(Cl)ccc23)c1	.	24	4	10	.	.
CCOC(=O)c1c(S(=O)(=O)NCC(=O)NCc2cccc(C)c2)c(C)n(C)c1C	.	10	6	-3	.	.
COCCNc1nc(N)c([N+](=O)[O-])c(NC2CCCCC2)n1	.	68*	4	0	.	.
CSCC(=O)N1CCc2ccc(NC(=O)c3ccccc3Cl)cc2C1	.	-117	-100	4	.	.
Cc1cccc2sc(NNC(=O)c3ccc(S(=O)(=O)N4CCc5ccccc5C4)cc3)nc12	20	67*	25	3	-1	6
CC[N+](C)(CC)CC(=O)OCC1C(C)C=C(C)CC1C (centres undefined)	.	-10	2	2	27*	34*
SMILES	APP 5UTR inh	aSyn UTR inh	KLF5 inh	IEC-6 cytotox	Ba/F3 V617F tox	BaF3 parental
COc1ccc(-c2oc3cc(O)c(OC)c(O)c3c(=O)c2OC)cc1	.	-45	.	.	.	.
O=C(CN1CCCC1)N/N=C/c1c(O)ccc2ccccc12	.	41	39	4	.	.
COc1ccc(C(=O)Nn2c(SCc3cccc([N+](=O)[O-])c3)nc3ccccc3c2=O)cc1	-94	66*	-103	10	-1	3
CCOC(=O)C1=C(c2ccccc2)N=C2SCC(=O)N2C1c1cccc(OC)c1 (centres undefined)	61*	-6	-28	-1	1	3
Cc1c(C(=O)C(=O)N2c3ccc(F)cc3CCC2C)c2ccccc2n1C (centres undefined)	83*	62*	7	6	-2	7
COc1ccc(OC)c2c(C)c(C)[nH]c12	.	3	-19	-1	-5	2
CC(C)(CNc1ccc(S(=O)(=O)C(F)(F)F)cc1[N+](=O)[O-])N1CCOCC1	.	0	12	6	.	.
CCCn1c(C)cc(C(=O)COc2ccc(C)nc2[N+](=O)[O-])c1C	-5	-5	-10	-5	2	7
